What was measured:
Details in all cases: concentration: 1 μM,replicates: in singlicate; n = 1
PIK3C2G = test system: PIK3C2G
PIK3CA = test system: PIK3CA
PIK3CB = test system: PIK3CB
PIK3CD = test system: PIK3CD
PIK3CG = test system: PIK3CG
PIK4CB = test system: T1, PIK4CB
T1 construct: gene PI4KB

PIKFYVE = test system: PIKFYVE
PIM1 = test system: PIM1
PIM2 = test system: PIM2
PIM3 = test system: PIM3
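Note: KINOMEscan kinase panel screen.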

SMILES | %Inh (PIK3C2G) [%] | %Inh (PIK3CA) [%] | %Inh (PIK3CB) [%] | %Inh (PIK3CD) [%] | %Inh (PIK3CG) [%] | %Inh (PIK4CB) [%] | %Inh (PIKFYVE) [%] | %Inh (PIM1) [%] | %Inh (PIM2) [%] | %Inh (PIM3) [%]
Cc1ccc(CC(=O)N2CCc3cc(-c4cn(C)c5ncnc(N)c45)ccc32)cc1 [GSK2634758] | 4 | 0 | 0 | 36 | 0 | 0 | 1 | 0 | 0 | 0
CN1CCN(CCNc2nc3cc(Oc4ccc(NC(=O)Nc5cc(C(F)(F)F)ccc5F)cc4)ccc3[nH]2)CC1.Cl.Cl [GW768504] | 0 | 0 | 0 | 0 | 0 | 0 | 0 | 10 | 2 | 0
COc1cc2nccc(Nc3ccc(Oc4ccccc4)cc3)c2cc1OC.Cl [GI261656] | 0 | 0 | 0 | 0 | 0 | 0 | 5 | 0 | 0 | 0
CCN1CCN(CCCC(=O)Nc2n[nH]c3nc(-c4ccc(O)cc4)c(Br)cc23)CC1 [SB-731579] | 16 | 0 | 0 | 44 | 6 | 16 | 14 | 57 | 89 | 72
Cn1ccc2ncnc(Oc3ccc(NC(=O)Nc4cnn(C(C)(C)C)c4)c(Cl)c3)c21 | 8 | 10 | 0 | 14 | 7 | 0 | 0 | 0 | 7 | 0
C[C@@H](Oc1cc(-n2cnc3cc(-c4ccncc4)ccc32)sc1C(N)=O)c1ccccc1Cl [GSK479719] | 0 | 0 | 0 | 0 | 0 | 0 | 27 | 0 | 0 | 0
Nc1nccc(-c2ccc3c(N)n[nH]c3c2)n1 [GSK1034945] | 0 | 5 | 0 | 3 | 2 | 0 | 0 | 9 | 0 | 7
Cl.Nc1n[nH]c2cc(-c3ccccn3)ccc12 [GSK2189892] | 0 | 0 | 0 | 0 | 0 | 0 | 0 | 0 | 0 | 0
Cn1ccc2ncnc(Oc3ccc(NC(=O)Nc4ccnc(C(F)(F)F)c4)c(Cl)c3)c21 | 13 | 0 | 0 | 0 | 0 | 0 | 7 | 5 | 3 | 0
COc1ccc(Nc2nccc(N3CCC(NC(=O)c4cccc(C#N)c4)C3)n2)cc1 (stereo not shown) [GSK1379730] | 0 | 0 | 0 | 25 | 0 | 0 | 0 | 0 | 0 | 0
O=C(Nc1ccccc1)c1cccc(Oc2ccc3nccn3n2)c1 | 6 | 0 | 0 | 11 | 0 | 68 | 0 | 0 | 5 | 0
COc1cccc(C2=C(Nc3cccc(Cl)c3)C(=O)NC2=O)c1 [SB-341556] | 0 | 1 | 0 | 0 | 0 | 10 | 0 | 9 | 0 | 0
CN(c1ccccc1CNc1nc(Nc2ccc3c(c2)CC(=O)N3)ncc1C(F)(F)F)S(C)(=O)=O | 0 | 0 | 0 | 0 | 0 | 0 | 38 | 0 | 0 | 0
O=C1NCCc2[nH]c(-c3ccncc3)cc21 | 0 | 7 | 45 | 0 | 12 | 20 | 38 | 28 | 23 | 37
CC(=O)Nc1ccc(-c2cc3ncnc(SCC(=O)O)c3s2)cc1 | 0 | 0 | 26 | 5 | 1 | 0 | 38 | 10 | 48 | 22
CNC(=O)c1ccccc1Nc1nc(Nc2cccc(CS(C)(=O)=O)c2)ncc1C.O=CO [GSK1520489] | 0 | 0 | 0 | 0 | 20 | 12 | 0 | 18 | 0 | 0
CC(C(=O)NC1CCN(c2ccnc(Nc3ccc(F)cc3)n2)C1)c1ccc(Cl)cc1 (stereo not shown) [GSK1379713] | 0 | 0 | 0 | 15 | 0 | 0 | 9 | 9 | 0 | 0
Cc1cccc(-c2nc(Nc3ccncc3)c3sccc3n2)n1 [GW869641] | 40 | 33 | 28 | 46 | 23 | 31 | 86 | 27 | 3 | 13
N#Cc1cccc(C(=O)NC2CCN(c3ccnc(Nc4ccc(F)cc4)n3)C2)c1 (stereo not shown) [GSK1379708] | 0 | 0 | 0 | 0 | 0 | 0 | 0 | 0 | 0 | 0

SMILES | %Inh (PIK3C2G) [%] | %Inh (PIK3CA) [%] | %Inh (PIK3CB) [%] | %Inh (PIK3CD) [%] | %Inh (PIK3CG) [%] | %Inh (PIK4CB) [%] | %Inh (PIKFYVE) [%] | %Inh (PIM1) [%] | %Inh (PIM2) [%] | %Inh (PIM3) [%]
COc1cc(Nc2nccc(N3CCC(NC(=O)c4cccc(C#N)c4)C3)n2)cc(OC)c1OC (stereo not shown) [GSK1379751] | 0 | 0 | 0 | 0 | 0 | 3 | 9 | 0 | 0 | 0
Cl.Cl.NC[C@H](CC1CCCCC1)NC(=O)c1ccc(-c2ccnc3[nH]ccc23)s1 [GSK1581428] | 0 | 0 | 0 | 0 | 0 | 0 | 0 | 0 | 0 | 0
Cn1ccc2ncnc(Oc3ccc(NC(=O)Nc4cc(C(C)(C)C)on4)c(Cl)c3)c21 | 48 | 5 | 8 | 12 | 4 | 0 | 19 | 1 | 0 | 11
Cl.c1ccc(Oc2ccc(Nc3ccnc4cc(-c5ccc(CN6CCNCC6)o5)ccc34)cc2)nc1 [GW567142] | 0 | 0 | 0 | 0 | 10 | 0 | 0 | 0 | 0 | 2
O=C(NCC1CC1)c1ccc(-c2cc(C(=O)NC3CC3)ccc2F)cc1 [GW810445] | 0 | 0 | 0 | 0 | 0 | 0 | 6 | 9 | 0 | 0
COC(=O)Nc1nc2cc(Oc3ccc(NC(=O)Nc4cc(C(F)(F)F)ccc4Cl)cc3)ccc2[nH]1.Cl [GW697465] | 0 | 0 | 16 | 4 | 0 | 0 | 20 | 30 | 0 | 22
COC(=O)c1cccc(NC(=O)NC2CCN(c3ccnc(NCc4ccc(F)cc4)n3)CC2)c1 [GSK1379860] | 0 | 0 | 0 | 61 | 0 | 0 | 57 | 0 | 0 | 0
O=C(Nc1cccc(C(F)(F)F)c1)c1cccc(Oc2ccc3nccn3n2)c1 | 13 | 98.1 | 0 | 17 | 94.2 | 39 | 0 | 0 | 7 | 0
COc1cc2c(Nc3ccc(NC(=O)c4ccccc4)cc3)ncnc2cc1OCCCN1CCOCC1 [GSK301329] | 0 | 0 | 0 | 0 | 0 | 0 | 0 | 0 | 0 | 0
Cc1cccc2c(-c3ccncc3)c(-c3ccc(F)cc3)nn12.Cl [GW461487] | 0 | 0 | 0 | 0 | 0 | 0 | 0 | 18 | 0 | 0
CS(=O)c1ccc(-c2coc3ccc(-c4n[nH]c(=O)o4)cc23)cc1 (stereo not shown) | 49 | 46 | 41 | 35 | 78 | 43 | 64 | 87 | 82 | 84
NC(=O)Nc1sc(-c2ccc(F)cc2)cc1C(N)=O [GW789449] | 19 | 0 | 0 | 30 | 1 | 18 | 22 | 0 | 0 | 0
Cn1ccc2ncnc(Oc3ccc(NC(=O)Nc4cccc(C(F)(F)F)c4)c(F)c3)c21 | 0 | 0 | 0 | 0 | 0 | 0 | 13 | 19 | 0 | 8
CN(c1cccc(CNc2nc(Nc3ccc4c(c3)CC(=O)N4)ncc2C(F)(F)F)c1)S(C)(=O)=O | 0 | 0 | 0 | 0 | 0 | 0 | 31 | 12 | 0 | 3
Cc1ccc(Nc2ccnc(Nc3ccc4c(c3)CS(=O)(=O)C4)n2)cc1O.Cl [GW579362] | 42 | 2 | 0 | 0 | 31 | 67 | 0 | 29 | 0 | 5
CS(=O)(=O)c1cccc(CNc2nc(Nc3ccc4c(c3)[C@@H]3C[C@@H]4CNC3=O)ncc2C(F)(F)F)c1 | 0 | 0 | 0 | 0 | 0 | 0 | 24 | 0 | 0 | 0
Cc1ccc2c(-c3ccnc(Nc4ccc(C(F)(F)F)cc4)n3)cnn2n1 [GW819776] | 0 | 2 | 0 | 0 | 48 | 33 | 23 | 10 | 0 | 0
COc1cccc(CNC(=O)NC2CCN(c3ccnc(Nc4cc(OC)c(OC)c(OC)c4)n3)C2)c1 (stereo not shown) [GSK1379765] | 0 | 0 | 83 | 35 | 0 | 67 | 0 | 0 | 0 | 0
